This passage reports growth results from PubChem BioAssay (NCI).

Structures are written as SMILES. This is part of a sample that, as a whole, favours compounds with a hit. Of some 83,000 tested, about 20% had one in any assay.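 For each line, cells grew in 96-well plates with the test compound present at a single concentration for 48 hours.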 Unmarked numbers belong to inactive results. Active and inactive are the calls of the source. How the source made its calls: active means growth percent below 10; inactive means the rest. *1 amine or outer side, *2 acyl side, *3 side chain or, on linkers, in order; H or OH if unused. Where a SMILES comes first, the peptide text is derived from it. Bridges are numbered along the chain shown (N, C = ends). Roman numbers before positions name the chains, in order. [ ]: non-standard residue; d: D form. Actinocin(1to9) = Cc1c2oc3c(C)ccc(C(=O)[*:2])c3nc-2c(C(=O)[*:1])c(N)c1=O; NMeV = CN[CH](C(=O)O)C(C)C; Sar = CNCC(=O)O

Among the test systems are SK-MEL-2 melanoma; EKVX NSCLC; SN12C renal; UO-31 renal; TK-10 renal; ACHN renal; CAKI-1 renal; A498 renal; MOLT-4 leukemia; CCRF-CEM leukemia.
Assay in all cases: NCI-60 one-dose screen, 48 h (100 = growth as untreated, 0 = no growth, -100 = all killed)
Holding throughout (details): 10 µM unless noted

`CC(CSc1n[nH]c(=S)s1)c1ccccc1` (configuration not stated): the growth with SK-MEL-2 melanoma is 130%; in the assay on EKVX NSCLC, 107%; with SN12C renal it was 101%; in the assay on UO-31 renal, 77.4%; with TK-10 renal, 116%; in the assay with ACHN renal, 116%. Also, the growth in the assay on CAKI-1 renal was 98.5%; in the assay on A498 renal, 108%; in the assay with MOLT-4 leukemia, 91.2%.

As for `CCCCCCCCCCCC[N+]1(CCCCCCCCCCCC)CCCC(C)C1` (configuration not stated), the growth in the assay on SK-MEL-2 melanoma was -96.5% (active); with EKVX NSCLC, -51.7% (active); with SN12C renal, -72.4% (active); with UO-31 renal it was -100% (active); in the assay with TK-10 renal, -79.3% (active); with ACHN renal, -78.5% (active). Further, the growth with A498 renal is -88.4% (active); with CCRF-CEM leukemia, -56.7% (active); with MOLT-4 leukemia, -62.6% (active).

For the compound `CCC(C)C1NC(=O)C(NC(=O)c2c3nc4c(C(=O)NC5C(=O)NC(C(C)CC)C(=O)N6CCCC6C(=O)N(C)CC(=O)N(C)C(C(C)C)C(=O)OC5C)ccc(C)c4oc-3c(C)c(=O)c2N)C(C)OC(=O)C(C(C)C)N(C)C(=O)CN(C)C(=O)C2CCCN2C1=O` (configuration not stated) (I: TIP[Sar][NMeV] / II: TIP[Sar][NMeV]; ester I:1-I:C, II:1-II:C; linker I:N-II:N via Actinocin(1to9); configuration not given here), the growth in the assay with SK-MEL-2 melanoma was -43.2% (active); with EKVX NSCLC, 8.25% (active); in the assay on SN12C renal it was 15.4%; in the assay with UO-31 renal it was -15.6% (active); with TK-10 renal, 3.49% (active); in the assay on ACHN renal it was -4.88% (active). Besides, the growth with CAKI-1 renal is -13.1% (active); in the assay with CCRF-CEM leukemia, -5.99% (active); with MOLT-4 leukemia, -0.501% (active).

For `CCc1cccc(CC)c1N1C(=O)C=CC1=O`, the growth in the assay with SK-MEL-2 melanoma was 107%; with EKVX NSCLC, 113%; in the assay on SN12C renal, 129%; in the assay with UO-31 renal, 90.3%; in the assay with TK-10 renal it was 104%; in the assay on ACHN renal, 102%. Besides, the values for the growth in the assay on A498 renal, in the assay on CCRF-CEM leukemia and with MOLT-4 leukemia were 100%, 17% and -10% (active), respectively.

Consider `O=C(NNc1ccccc1)OCc1ccccc1`, for which the growth in the assay with SK-MEL-2 melanoma was 86.1%; in the assay on EKVX NSCLC, 91%; in the assay with SN12C renal, 84.9%; with UO-31 renal, 56.8%; in the assay with TK-10 renal it was 90%; in the assay with ACHN renal, 50.2%. For the same compound, the growth in the assay with CAKI-1 renal is 28.3%; with A498 renal, 86.1%; in the assay on CCRF-CEM leukemia, 22%; in the assay on MOLT-4 leukemia, 26.9%.

As to `COc1ccc2nc3cc([N+](=O)[O-])ccc3c(NNc3ccccc3)c2c1`, the growth in the assay on SK-MEL-2 melanoma is 74.9%; in the assay with EKVX NSCLC, 83.1%; in the assay with SN12C renal, 92.4%; with UO-31 renal, 91.4%; in the assay with TK-10 renal, 60%; with ACHN renal it was 68.7%. The growth was 86.1% in the assay with CAKI-1 renal, 90.6% in the assay on CCRF-CEM leukemia and 128% with MOLT-4 leukemia.

For the compound `O=C(Nc1cccc(C(F)(F)F)c1)Oc1ccc(Cl)c2cccnc12`, the growth is 9.44% (active) in the assay on SK-MEL-2 melanoma; -2.85% (active) in the assay with EKVX NSCLC; 33.1% in the assay on SN12C renal; -17.3% (active) in the assay on UO-31 renal; 72.2% in the assay on TK-10 renal; -2.14% (active) in the assay on ACHN renal. For the same compound, the growth in the assay on A498 renal is 78.5%; in the assay on CCRF-CEM leukemia, -15.3% (active); in the assay on MOLT-4 leukemia, -1.74% (active).

Turning to `CCCCCCCCCCCC[n+]1ccccc1` (tested in a mixture with another compound), the growth in the assay on SK-MEL-2 melanoma was -83.5% (active); in the assay with EKVX NSCLC it was -20.5% (active); in the assay on SN12C renal, -15.9% (active); in the assay with UO-31 renal, 1.25% (active); in the assay with TK-10 renal, -47.5% (active); in the assay with ACHN renal it was 22.2%. Also, the growth in the assay on A498 renal was 42%; with CCRF-CEM leukemia it was -2.6% (active); in the assay with MOLT-4 leukemia, -30.6% (active).

For `Cc1nn(CCO)c(C)c1N=[N+]([O-])c1c(C)nn(CCO)c1C`, the growth was 58.1% in the assay with SK-MEL-2 melanoma; 23.4% in the assay with EKVX NSCLC; 60% with SN12C renal; -93.6% (active) with UO-31 renal; -46.9% (active) in the assay on TK-10 renal; -42.8% (active) in the assay on ACHN renal. In addition, the figures for the growth with A498 renal and in the assay with CCRF-CEM leukemia were 105% and 1.91% (active), respectively.

In the case of `CC(C)Nc1ccc(Nc2ccc(NC(C)C)cc2)cc1`, the growth with SK-MEL-2 melanoma was 69.9%; with EKVX NSCLC it was 31.3%; in the assay with SN12C renal, 30.7%; in the assay with UO-31 renal, 87%; in the assay on TK-10 renal, 62.6%; with ACHN renal, 70.4%. Also, the growth with CAKI-1 renal was 94.4%; in the assay with A498 renal, 84.1%; with CCRF-CEM leukemia it was 58.6%; with MOLT-4 leukemia it was 30.1%.

As to `CC(C)(C)c1ccc(CCO)cc1`, the growth was 92.3% with SK-MEL-2 melanoma; 89.6% with EKVX NSCLC; 91.8% in the assay with SN12C renal; 78.8% with UO-31 renal; 93.7% with TK-10 renal; 107% with ACHN renal. Moreover, the growth in the assay on A498 renal was 118%; in the assay on CCRF-CEM leukemia, 87.2%; in the assay with MOLT-4 leukemia, 99.1%.

Take `O=C1C=CC(=O)N1c1ccc(O)cc1`: the growth in the assay with SK-MEL-2 melanoma is 107%; in the assay with EKVX NSCLC, 109%; with SN12C renal it was 104%; in the assay on UO-31 renal it was 98.5%; in the assay with TK-10 renal, 103%; in the assay with ACHN renal, 94.3%. In addition, the growth was 107% with CAKI-1 renal, 104% in the assay on A498 renal, 81% in the assay with CCRF-CEM leukemia and 104% in the assay on MOLT-4 leukemia.

As for `N#CC(=C1SCS1)[N+](=O)[O-]`, the growth in the assay on SK-MEL-2 melanoma is 19.2%; with EKVX NSCLC, 63.7%; in the assay on SN12C renal, 28%; with UO-31 renal, 32.3%; with TK-10 renal it was 3.93% (active); in the assay with ACHN renal it was 24.5%. In addition, the growth with A498 renal is 59.3%; in the assay on CCRF-CEM leukemia it was 2.01% (active); in the assay on MOLT-4 leukemia, 3.81% (active).

Take `CC(=O)N1CC(=O)NC1=S`: the growth is 105% in the assay on SK-MEL-2 melanoma; 94% in the assay with EKVX NSCLC; 100% with SN12C renal; 86.1% in the assay with UO-31 renal; 102% in the assay with TK-10 renal; 103% in the assay with ACHN renal. Besides, the figures for the growth with CAKI-1 renal, in the assay with CCRF-CEM leukemia and in the assay on MOLT-4 leukemia were 93%, 105% and 104%, respectively.

For `COC(=O)c1nc(=S)[nH]c(C(=O)OC)c1C(=O)c1ccc(Cl)c(Cl)c1`, the growth in the assay on SK-MEL-2 melanoma was 107%; with EKVX NSCLC, 100%; in the assay on SN12C renal it was 102%; in the assay with UO-31 renal, 87%; in the assay with TK-10 renal, 106%; in the assay on ACHN renal it was 114%. The growth in the assay on CAKI-1 renal is 94.6%; in the assay with A498 renal it was 130%; in the assay on MOLT-4 leukemia, 130%.
